# Laboratory results reported in paper PMC7862700, “An all-to-all approach to the identification of sequence-specific readers for epigenetic DNA modifications on cytosine”.
# Assays:
# Test in all cases: DAPPL (digital affinity profiling via proximity ligation, sequencing); 10 mM Tris-HCl pH 7.5, 50 mM NaCl, 1 mM DTT, 4% glycerol, room temperature, 30 min; GST-TFs on glutathione beads, 16-mer random dsDNA library, 0.1% formaldehyde crosslink after washing; high values mean tight binding
# Conditions in all cases: protein: recombinant; tags: N-terminal GST; dsDNA, one strand shown
# FLI1 = target: T1, FLI1 (Homo sapiens, UniProt Q01543 1-452)
# T1 sequence: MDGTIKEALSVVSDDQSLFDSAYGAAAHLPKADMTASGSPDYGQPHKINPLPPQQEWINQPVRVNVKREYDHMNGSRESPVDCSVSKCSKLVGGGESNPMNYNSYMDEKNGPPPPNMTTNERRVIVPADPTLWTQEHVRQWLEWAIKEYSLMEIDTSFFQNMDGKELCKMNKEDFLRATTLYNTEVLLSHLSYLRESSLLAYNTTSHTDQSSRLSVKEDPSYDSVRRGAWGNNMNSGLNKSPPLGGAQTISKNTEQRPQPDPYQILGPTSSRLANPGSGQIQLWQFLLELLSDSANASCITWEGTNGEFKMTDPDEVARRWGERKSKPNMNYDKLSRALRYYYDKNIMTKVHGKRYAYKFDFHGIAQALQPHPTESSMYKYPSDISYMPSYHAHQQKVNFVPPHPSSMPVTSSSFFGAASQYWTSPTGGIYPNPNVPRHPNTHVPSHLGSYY
# Outline: (§1)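 A tag-only sample was pooled with DNA-barcoded human transcription factors that had been expressed in yeast as GST fusions and captured on glutathione beads. The pools were incubated for 30 min at room temperature with 200 nmole of a random double-stranded 16-mer DNA library in Tris/NaCl/DTT/glycerol buffer, then washed, crosslinked with 0.1% formaldehyde, proximity-ligated (BsaI/T4 ligase, 1 h, 37 °C), PCR-amplified and sequenced on an Illumina NextSeq500. Binding signal is each hexamer's read frequency for a factor divided by its frequency for the tag-only sample.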
# ELK1 = target: T2, ELK1 (Homo sapiens, UniProt P19419 1-428)
# T2 sequence: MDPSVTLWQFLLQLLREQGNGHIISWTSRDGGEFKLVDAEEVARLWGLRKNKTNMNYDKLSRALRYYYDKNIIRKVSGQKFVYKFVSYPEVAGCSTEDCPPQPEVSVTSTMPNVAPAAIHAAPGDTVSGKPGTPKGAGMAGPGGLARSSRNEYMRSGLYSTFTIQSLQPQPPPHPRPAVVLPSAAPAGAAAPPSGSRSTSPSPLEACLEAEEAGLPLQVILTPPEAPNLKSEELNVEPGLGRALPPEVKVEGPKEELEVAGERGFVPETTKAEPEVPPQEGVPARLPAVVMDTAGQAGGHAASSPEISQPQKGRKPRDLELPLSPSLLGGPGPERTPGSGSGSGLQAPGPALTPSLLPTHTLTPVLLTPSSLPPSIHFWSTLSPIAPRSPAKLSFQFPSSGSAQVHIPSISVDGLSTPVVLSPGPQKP
# Outline: as §1
# GABPA = target: T3, GABPA (Homo sapiens, UniProt Q06546 1-454)
# T3 sequence: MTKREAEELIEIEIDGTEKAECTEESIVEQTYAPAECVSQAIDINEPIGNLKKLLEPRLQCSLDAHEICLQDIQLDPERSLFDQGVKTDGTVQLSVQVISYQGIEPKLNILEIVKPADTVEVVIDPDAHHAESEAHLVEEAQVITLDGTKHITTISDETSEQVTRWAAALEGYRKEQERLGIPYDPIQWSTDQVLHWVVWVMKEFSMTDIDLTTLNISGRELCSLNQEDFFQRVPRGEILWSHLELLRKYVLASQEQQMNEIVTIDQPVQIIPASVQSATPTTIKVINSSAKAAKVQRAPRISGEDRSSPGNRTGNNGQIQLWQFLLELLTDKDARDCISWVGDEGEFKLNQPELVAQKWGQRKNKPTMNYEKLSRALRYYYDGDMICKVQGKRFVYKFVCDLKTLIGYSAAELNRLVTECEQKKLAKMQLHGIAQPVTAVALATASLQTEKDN
# Outline: as §1
# ERG = target: T4, ERG (Homo sapiens, UniProt P11308 1-479)
# T4 sequence: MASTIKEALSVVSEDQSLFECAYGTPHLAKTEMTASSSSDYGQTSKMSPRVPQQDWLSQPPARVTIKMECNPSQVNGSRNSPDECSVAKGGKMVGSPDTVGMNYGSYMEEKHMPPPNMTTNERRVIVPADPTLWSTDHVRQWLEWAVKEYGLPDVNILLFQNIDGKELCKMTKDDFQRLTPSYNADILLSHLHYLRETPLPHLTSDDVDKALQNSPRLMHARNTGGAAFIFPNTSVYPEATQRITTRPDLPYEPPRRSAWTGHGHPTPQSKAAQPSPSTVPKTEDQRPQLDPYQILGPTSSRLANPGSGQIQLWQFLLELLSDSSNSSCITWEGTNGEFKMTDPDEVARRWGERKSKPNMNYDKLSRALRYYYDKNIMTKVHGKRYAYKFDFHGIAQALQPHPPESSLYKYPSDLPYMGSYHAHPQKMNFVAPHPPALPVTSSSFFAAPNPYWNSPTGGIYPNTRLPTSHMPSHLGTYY
# Outline: as §1
# ELF1 = ELF1 (Homo sapiens, UniProt P32519 1-619)
# Outline: as §1
# EHF = target: T5, EHF (Homo sapiens, UniProt Q9NZC4 1-300)
# T5 sequence: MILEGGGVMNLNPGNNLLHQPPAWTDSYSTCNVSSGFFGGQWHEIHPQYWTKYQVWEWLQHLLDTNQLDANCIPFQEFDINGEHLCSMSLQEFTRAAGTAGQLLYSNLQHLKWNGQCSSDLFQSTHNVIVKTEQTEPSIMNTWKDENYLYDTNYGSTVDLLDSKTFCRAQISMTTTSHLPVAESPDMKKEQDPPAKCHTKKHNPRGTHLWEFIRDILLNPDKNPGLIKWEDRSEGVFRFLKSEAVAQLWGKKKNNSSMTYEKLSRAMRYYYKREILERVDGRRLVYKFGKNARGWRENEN
# Outline: as §1
# SPI1 = SPI1 (Homo sapiens, UniProt P17947 1-270)
# Outline: as §1
# SPIB = SPIB (Homo sapiens, UniProt Q01892 1-262)
# Outline: as §1
# ELK3 = target: T6, ELK3 (Homo sapiens, UniProt P41970 1-407)
# T6 sequence: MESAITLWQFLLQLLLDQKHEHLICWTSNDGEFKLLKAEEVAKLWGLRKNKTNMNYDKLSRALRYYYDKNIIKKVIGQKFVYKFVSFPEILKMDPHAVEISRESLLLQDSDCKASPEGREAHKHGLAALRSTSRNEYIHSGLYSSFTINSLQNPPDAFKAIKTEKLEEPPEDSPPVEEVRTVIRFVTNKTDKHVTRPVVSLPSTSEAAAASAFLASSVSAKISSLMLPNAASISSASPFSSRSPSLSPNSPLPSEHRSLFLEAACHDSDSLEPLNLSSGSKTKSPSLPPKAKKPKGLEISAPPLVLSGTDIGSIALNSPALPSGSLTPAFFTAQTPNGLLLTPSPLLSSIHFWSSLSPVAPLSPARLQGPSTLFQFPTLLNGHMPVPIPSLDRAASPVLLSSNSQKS
# Outline: as §1
# Sequence of ELF1 (P32519 whole entry): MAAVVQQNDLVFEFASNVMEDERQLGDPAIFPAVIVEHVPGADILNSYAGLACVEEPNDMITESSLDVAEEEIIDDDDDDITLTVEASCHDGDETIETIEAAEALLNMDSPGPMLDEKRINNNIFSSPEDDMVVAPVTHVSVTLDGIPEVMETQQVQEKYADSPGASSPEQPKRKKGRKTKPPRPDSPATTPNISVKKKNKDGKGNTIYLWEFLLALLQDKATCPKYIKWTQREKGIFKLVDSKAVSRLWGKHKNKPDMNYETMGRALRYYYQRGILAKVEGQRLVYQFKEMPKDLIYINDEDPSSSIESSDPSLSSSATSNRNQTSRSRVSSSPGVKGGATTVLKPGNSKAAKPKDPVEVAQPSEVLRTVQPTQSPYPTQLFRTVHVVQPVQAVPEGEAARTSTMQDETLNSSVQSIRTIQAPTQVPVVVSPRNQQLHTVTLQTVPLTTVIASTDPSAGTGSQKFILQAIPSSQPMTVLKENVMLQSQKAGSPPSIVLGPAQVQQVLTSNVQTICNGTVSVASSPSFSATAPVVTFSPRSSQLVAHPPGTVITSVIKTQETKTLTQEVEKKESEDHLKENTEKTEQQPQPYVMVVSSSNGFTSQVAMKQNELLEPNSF
# Sequence of SPIB (Q01892 whole entry): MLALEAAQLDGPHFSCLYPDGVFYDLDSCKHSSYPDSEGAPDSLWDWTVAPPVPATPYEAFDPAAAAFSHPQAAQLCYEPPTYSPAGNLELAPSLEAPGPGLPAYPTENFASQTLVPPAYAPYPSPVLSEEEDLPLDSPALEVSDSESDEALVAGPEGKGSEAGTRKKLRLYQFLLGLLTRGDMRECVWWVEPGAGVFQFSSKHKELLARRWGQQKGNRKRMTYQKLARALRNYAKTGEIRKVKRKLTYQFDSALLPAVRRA
sequence,measurement,setting,value
CCGCTA,binding signal,FLI1,"1.45 fold enrichment (6-mer frequency, TF over GST control)"
same,binding signal,ELK1,"1.37 fold enrichment (6-mer frequency, TF over GST control)"
same,binding signal,GABPA,"1.2 fold enrichment (6-mer frequency, TF over GST control)"
same,binding signal,ERG,"1.37 fold enrichment (6-mer frequency, TF over GST control)"
same,binding signal,ELF1,"1.27 fold enrichment (6-mer frequency, TF over GST control)"
same,binding signal,EHF,"1.41 fold enrichment (6-mer frequency, TF over GST control)"
same,binding signal,SPI1,"1.51 fold enrichment (6-mer frequency, TF over GST control)"
same,binding signal,SPIB,"1.46 fold enrichment (6-mer frequency, TF over GST control)"
same,binding signal,ELK3,"1.37 fold enrichment (6-mer frequency, TF over GST control)"
